BoNT F protease = BoNT F light chain protease inhibition. Multiplex microsphere protease cleavage assay, flow cytometry. inhibition, % at 10 µM. hit rate 0.22% among 360,000; in the data active means inhibition above about 35%, passing the limit was not always enough; inconclusive means no clear call, values can overlap the other calls
MazF activator = increases E. coli MazEF RNase cleavage of RNA; activation, % at 20 µM; P0AE70; hit rate 0.32% among 350,000; AID 504720; FAM/BHQ RNA-DNA oligo cleavage fluorescence, 5 h; in the data active means activation above about 50%
BoNT A protease = blocks Botulinum neurotoxin A light chain protease | multiplex microsphere protease substrate cleavage, flow cytometry | hit rate 0.17% among 360,000 | inhibition, % at 10 µM | AID 588499
Autofluor counter = flagged as autofluorescent in microsphere protease counterscreen | compound autofluorescence counterscreen, microsphere flow cytometry; stronger effect = higher value | fluorescence intensity (concentration not given with the values) | hit rate 3.1% among 360,000 | AID 624483; in the data active means fluorescence intensity above about 16000; inconclusive means no clear call, values can overlap the other calls
Anthrax LF inh2 = anthrax lethal factor protease inhibition | P15917 | multiplex microsphere protease cleavage assay, LF | inhibition, % at 10 µM | hit rate 0.12% among 360,000 | AID 588501
SSB-PriA inh = inhibitors of Klebsiella pneumoniae PriA binding to SSB C-terminal tail; AlphaScreen SSBct-PriA binding, biotinylated peptide; inhibition, % at 33 µM; hit rate 0.6% among 430,000; in the data active means inhibition mostly above about 37%, no sharp cut-off; inactive means mostly below about 20%
Numbers stand for hits; n = inactive; u = inconclusive; x = no result given; ! = repeats disagree. Rows were chosen to be rich in hits. Some 3.3% of all compounds tested hit in one or more screens of this group. Unless noted, no stated cut-off is given here; in the data, active means inhibition above about 30%; inconclusive means no clear call, values can overlap the other calls; inactive means below that.

SMILES	BoNT F protease	MazF activator	BoNT A protease	Autofluor counter	Anthrax LF inh2	SSB-PriA inh
COc1cc(C(=O)NCCC2=CCCCC2)cc(OC)c1OC	n	n	n	22928	n	n
COc1ccc(NC(=O)NCC(c2ccc3c(c2)CCCN3C)N2CCN(C)CC2)cc1 (configuration not stated)	x	x	x	x	x	n
Cc1csc(NC(=O)CSc2nnc(CCNC(=O)c3ccc(Cl)c(Cl)c3)n2C)n1	n	n	n	n	n	n
Cc1noc(C)c1S(=O)(=O)NCc1ccc(C(=O)c2ccco2)s1	x	x	x	x	x	n
COCCn1c(-c2ccc(OC)cc2)c(-c2ccc(OC)cc2)oc1=O	n	n	n	n	n	n
Cc1ccc(NC(=O)c2ccc(NCc3ccco3)c([N+](=O)[O-])c2)cc1Cl	n	334	n	n	n	n
N#Cc1c(N=Cc2cccs2)sc2c1CCCC2	x	x	x	x	x	38
Cc1ccc(NC(=O)Cc2nnc(SCC(=O)c3ccc(Br)cc3)n2C)cc1	n	n	n	21836	n	n
CCN1CCCc2cc(CCNC(=O)c3ccc(OC(C)C)cc3)ccc21	x	x	x	x	x	61
O=C(C1=C(Nc2ccccc2)c2ccccc2S(=O)(=O)N1)c1ccccc1	n	n	n	n	n	42
Cn1cc(C(=O)NCCn2nc(C3CC3)n(-c3ccccc3)c2=O)nn1	x	x	x	x	x	n
Cc1nn(CC(=O)NNC(=S)Nc2ccccc2)c(C)c1[N+](=O)[O-]	n	n	n	21125	n	n
CC1CN(C(=O)C(c2ccccc2)c2ccccc2)CC(C)O1 (configuration not stated)	n	n	n	25891	n	n
CC(/C=C/c1ccccc1)=NNC(=O)c1ccc(Br)cc1	x	x	x	x	x	n
N#C/C(=C\c1ccco1)Sc1nc2ccccc2s1	n	n	n	23761	n	n
CSc1ccc(-c2noc(CSc3nc(-c4ccccc4)cc(=O)[nH]3)n2)cc1	x	x	x	x	x	n
O=C(Nc1cccc(Cl)c1)C1CCCN(S(=O)(=O)c2ccc(F)cc2)C1 (configuration not stated)	n	n	n	20734	n	n
CCCCCCCCCCS(=O)(=O)N/N=C/c1ccc([N+](=O)[O-])cc1	n	n	u	21737	n	x
Cc1ccc(C2C3=C(CC(C)(C)CC3=O)NC3=C2C(=O)c2ccccc23)cc1 (configuration not stated)	n	n	n	n	n	50.8
O=C(O)c1cccc(Nc2nc(-c3ccc([N+](=O)[O-])cc3)nc3ccccc23)c1	n	n	n	n	n	n
O=S(=O)(Cc1ccccc1)N1CCc2ccccc2C1	n	n	u	26161	n	n
CCC(=O)Oc1ccc(C(=O)Nc2ccc3c(c2)C(=O)N(C2CCCCC2)C3=O)cc1	n	n	n	19149	n	n
Brc1cccc(Cn2c(-c3cncs3)nc3ccccc32)c1	n	n	u	22203	n	n
Cc1ccc2nsnc2c1S(=O)(=O)NCc1ccncc1	n	n	n	n	n	n
O=C1N=C(N2CCOCC2)S/C1=C\C=C\c1ccc([N+](=O)[O-])cc1	x	x	x	x	x	n
SMILES	BoNT F protease	MazF activator	BoNT A protease	Autofluor counter	Anthrax LF inh2	SSB-PriA inh
O=C(C1CCC(=O)N1C1CCCC1)N1CCC2(CC1)OCCO2 (configuration not stated)	n	n	n	20240	n	n
C=CCn1c(O)c(N=NC(=O)OC(C)(C)C)c2ccccc21	n	n	n	n	n	n
COc1ncccc1C(=O)NCC(CC(=O)O)c1ccccc1 (configuration not stated)	n	n	n	16335	n	n
COc1ccc(N2CCN(C(=O)CSc3nnc4n3C(C)(C)Cc3ccccc3-4)CC2)cc1	n	n	n	22079	n	n
CCOc1ccc(C2C(=C(O)c3ccc4c(c3)OCCO4)C(=O)C(=O)N2Cc2cccnc2)cc1OCC (configuration not stated)	x	x	x	x	x	n
C/C(=N\O)C1/C(=N/O)CC2C1C2(C)C (configuration not stated)	n	n	n	23424	n	x
Cc1cccc2nc(Cn3c(=O)n(CCC(=O)NCc4ccco4)c(=O)c4ccccc43)cc(=O)n12	n	n	n	n	n	n
Cc1cccc2nc(Cn3c(=O)n(CCC(=O)NCc4ccco4)c(=O)c4sccc43)cc(=O)n12	n	n	n	20173	n	n
Cc1ccccc1-n1nnc(C(=O)NCCc2c[nH]c3ccccc23)c1-c1ccncc1	x	x	x	x	x	n
CC(C)NC(=O)N1CCC(c2nnc(-c3ccc(F)cc3)o2)CC1	x	x	x	x	x	n
CCCc1nc2c(C)cc(Br)cn2c1Cc1ccc(C)cc1	n	x	n	n	n	x
O=C(COc1ccccc1)N1CCNC1=O	n	n	n	21620	n	n
COc1cccc(CCC(=O)N(C)C2CCCN(Cc3ccccc3F)C2)c1 (configuration not stated)	36	n	n	n	n	n
CN1CCc2cc(C(CNC(=O)Nc3ccc(F)cc3)N(C)C)ccc21 (configuration not stated)	x	x	x	x	x	n
O=C(c1ccccc1F)N1CCC(Oc2ncccc2Cl)CC1	x	x	x	x	x	n
COc1cc(C2NC(=O)NC(C)=C2C(=O)OC(C)(C)C)ccc1OCC(N)=O (configuration not stated)	n	n	u	21970	n	n
O=C(CN(Cc1cccs1)C(=O)CNS(=O)(=O)c1ccc(F)cc1)NCc1ccco1	n	n	n	n	n	n
